The results in this text go back to ChEMBL document CHEMBL1961873, “Compounds: GSK PKIS; Assays: Nanosyn kinase panel” (2012).

Molecules are shown by their SMILES.

The test system of test [1] is Tyrosine-protein kinase ABL1 (Homo sapiens), P00519 [T315I]. The settings on record: at 1 µM.
The subject of test [2] is Tyrosine-protein kinase ABL1 (Homo sapiens), P00519 [Y253F]. The following applies: at 0.1 µM.
Test [3] has the same test system. The following applies: at 1 µM.
For test [4], the target named is Tyrosine-protein kinase ABL1 (Homo sapiens) (UniProt P00519). The settings on record: at 0.1 µM.
For test [5] the target is unchanged. The following applies: at 1 µM.
Test [6] concerns the target ALK tyrosine kinase receptor (Homo sapiens) (UniProt Q9UM73). The settings on record: at 0.1 µM.
For test [7] the target is unchanged. The following applies: at 1 µM.
The target of test [8] is Tyrosine-protein kinase ABL2 (Homo sapiens) (UniProt P42684). The following applies: at 0.1 µM.
Test [9] shares this target. The following applies: at 1 µM.
The target in test [10] is Tyrosine-protein kinase receptor UFO (Homo sapiens) (UniProt P30530). The settings on record: at 0.1 µM.
For test [11] the target is unchanged. The following applies: at 1 µM.
The target of test [12] is Tyrosine-protein kinase Blk (Homo sapiens) (UniProt P51451). The settings on record: at 0.1 µM.
Test [13] shares this target. The settings on record: at 1 µM.
Test [14] deals with T1, Cytoplasmic tyrosine-protein kinase BMX (Homo sapiens) (UniProt P51813).
T1 sequence (whole entry): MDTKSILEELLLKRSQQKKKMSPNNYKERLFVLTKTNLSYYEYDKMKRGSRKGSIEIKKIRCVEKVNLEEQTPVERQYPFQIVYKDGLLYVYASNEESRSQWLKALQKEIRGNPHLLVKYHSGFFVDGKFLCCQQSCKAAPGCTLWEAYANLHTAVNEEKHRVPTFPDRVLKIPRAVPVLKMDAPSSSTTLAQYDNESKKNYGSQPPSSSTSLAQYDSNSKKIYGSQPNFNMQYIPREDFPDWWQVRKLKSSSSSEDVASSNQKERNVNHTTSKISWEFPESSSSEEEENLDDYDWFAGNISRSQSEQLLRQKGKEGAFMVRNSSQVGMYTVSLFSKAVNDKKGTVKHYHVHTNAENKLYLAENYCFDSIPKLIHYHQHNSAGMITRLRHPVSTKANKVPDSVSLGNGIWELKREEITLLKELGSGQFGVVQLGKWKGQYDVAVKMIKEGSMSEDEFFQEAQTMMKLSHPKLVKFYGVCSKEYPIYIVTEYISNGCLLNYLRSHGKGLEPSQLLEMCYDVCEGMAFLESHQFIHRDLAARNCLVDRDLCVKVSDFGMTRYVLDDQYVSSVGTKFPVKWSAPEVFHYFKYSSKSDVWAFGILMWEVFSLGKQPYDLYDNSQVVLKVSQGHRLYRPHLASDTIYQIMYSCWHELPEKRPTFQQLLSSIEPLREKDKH
The following applies: at 0.1 µM.

For test [15], the target named is T1, Cytoplasmic tyrosine-protein kinase BMX (Homo sapiens). The following applies: at 1 µM.
Test [16] concerns the target Protein-tyrosine kinase 6 (Homo sapiens) (UniProt Q13882). The settings on record: at 0.1 µM.
For test [17] the target is unchanged. The settings on record: at 1 µM.
Test [18] concerns the target Tyrosine-protein kinase BTK (Homo sapiens) (UniProt Q06187). The following applies: at 0.1 µM.
Test [19] shares this target. The settings on record: at 1 µM.
The target in test [20] is Tyrosine-protein kinase CSK (Homo sapiens) (UniProt P41240). The following applies: at 0.1 µM.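 Note: value given is the averaged percent inhibition of CSK kinase activity, from the GSK PKIS kinase inhibitor set screening panel.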
Chain of Tyrosine-protein kinase CSK (Homo sapiens) (P41240 2-450 limits assumed): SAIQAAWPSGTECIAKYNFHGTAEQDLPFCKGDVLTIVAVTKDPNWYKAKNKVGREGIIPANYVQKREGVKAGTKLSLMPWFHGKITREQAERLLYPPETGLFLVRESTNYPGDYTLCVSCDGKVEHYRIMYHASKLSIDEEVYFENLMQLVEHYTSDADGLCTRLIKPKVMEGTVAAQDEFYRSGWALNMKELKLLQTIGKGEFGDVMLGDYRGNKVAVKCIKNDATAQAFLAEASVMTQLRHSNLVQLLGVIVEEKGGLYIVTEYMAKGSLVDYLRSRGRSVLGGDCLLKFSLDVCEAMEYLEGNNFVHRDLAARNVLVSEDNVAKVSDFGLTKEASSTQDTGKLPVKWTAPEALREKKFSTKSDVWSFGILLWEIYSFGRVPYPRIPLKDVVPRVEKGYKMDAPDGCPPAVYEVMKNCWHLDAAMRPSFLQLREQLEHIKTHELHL

Chain of Tyrosine-protein kinase Blk (Homo sapiens) (P51451 2-505 limits assumed): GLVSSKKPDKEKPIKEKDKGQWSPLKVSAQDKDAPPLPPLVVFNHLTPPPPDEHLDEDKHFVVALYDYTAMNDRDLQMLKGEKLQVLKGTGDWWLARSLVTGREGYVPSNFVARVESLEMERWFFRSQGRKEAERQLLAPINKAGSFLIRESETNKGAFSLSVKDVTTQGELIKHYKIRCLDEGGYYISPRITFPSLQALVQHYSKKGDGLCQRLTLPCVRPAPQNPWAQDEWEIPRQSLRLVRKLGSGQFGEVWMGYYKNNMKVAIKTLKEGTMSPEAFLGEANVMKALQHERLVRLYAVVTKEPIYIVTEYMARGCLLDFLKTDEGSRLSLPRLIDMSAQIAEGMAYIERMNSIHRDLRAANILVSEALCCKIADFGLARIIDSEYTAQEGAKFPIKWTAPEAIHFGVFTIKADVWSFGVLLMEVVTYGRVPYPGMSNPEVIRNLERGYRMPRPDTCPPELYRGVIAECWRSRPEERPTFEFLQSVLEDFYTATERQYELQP
Chain of Tyrosine-protein kinase BTK (Homo sapiens) (Q06187 whole entry): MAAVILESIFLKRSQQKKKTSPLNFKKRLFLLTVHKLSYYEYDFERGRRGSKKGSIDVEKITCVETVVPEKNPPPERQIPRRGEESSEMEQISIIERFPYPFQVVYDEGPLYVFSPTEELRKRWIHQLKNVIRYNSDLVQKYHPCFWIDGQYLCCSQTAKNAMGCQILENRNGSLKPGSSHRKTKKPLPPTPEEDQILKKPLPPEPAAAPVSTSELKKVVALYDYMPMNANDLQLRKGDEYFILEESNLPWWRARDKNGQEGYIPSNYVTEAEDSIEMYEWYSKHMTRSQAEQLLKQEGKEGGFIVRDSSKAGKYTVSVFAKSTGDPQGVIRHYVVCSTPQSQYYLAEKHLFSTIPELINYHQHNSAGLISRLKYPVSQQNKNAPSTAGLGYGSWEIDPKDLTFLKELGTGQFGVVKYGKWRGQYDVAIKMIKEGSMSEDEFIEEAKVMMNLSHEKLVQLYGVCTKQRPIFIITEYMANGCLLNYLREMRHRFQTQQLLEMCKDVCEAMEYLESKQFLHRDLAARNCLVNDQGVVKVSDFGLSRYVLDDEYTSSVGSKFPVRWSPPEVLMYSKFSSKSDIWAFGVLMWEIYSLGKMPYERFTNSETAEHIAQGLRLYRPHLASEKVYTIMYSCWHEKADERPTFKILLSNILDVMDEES
Chain of Tyrosine-protein kinase receptor UFO (Homo sapiens) (P30530 whole entry): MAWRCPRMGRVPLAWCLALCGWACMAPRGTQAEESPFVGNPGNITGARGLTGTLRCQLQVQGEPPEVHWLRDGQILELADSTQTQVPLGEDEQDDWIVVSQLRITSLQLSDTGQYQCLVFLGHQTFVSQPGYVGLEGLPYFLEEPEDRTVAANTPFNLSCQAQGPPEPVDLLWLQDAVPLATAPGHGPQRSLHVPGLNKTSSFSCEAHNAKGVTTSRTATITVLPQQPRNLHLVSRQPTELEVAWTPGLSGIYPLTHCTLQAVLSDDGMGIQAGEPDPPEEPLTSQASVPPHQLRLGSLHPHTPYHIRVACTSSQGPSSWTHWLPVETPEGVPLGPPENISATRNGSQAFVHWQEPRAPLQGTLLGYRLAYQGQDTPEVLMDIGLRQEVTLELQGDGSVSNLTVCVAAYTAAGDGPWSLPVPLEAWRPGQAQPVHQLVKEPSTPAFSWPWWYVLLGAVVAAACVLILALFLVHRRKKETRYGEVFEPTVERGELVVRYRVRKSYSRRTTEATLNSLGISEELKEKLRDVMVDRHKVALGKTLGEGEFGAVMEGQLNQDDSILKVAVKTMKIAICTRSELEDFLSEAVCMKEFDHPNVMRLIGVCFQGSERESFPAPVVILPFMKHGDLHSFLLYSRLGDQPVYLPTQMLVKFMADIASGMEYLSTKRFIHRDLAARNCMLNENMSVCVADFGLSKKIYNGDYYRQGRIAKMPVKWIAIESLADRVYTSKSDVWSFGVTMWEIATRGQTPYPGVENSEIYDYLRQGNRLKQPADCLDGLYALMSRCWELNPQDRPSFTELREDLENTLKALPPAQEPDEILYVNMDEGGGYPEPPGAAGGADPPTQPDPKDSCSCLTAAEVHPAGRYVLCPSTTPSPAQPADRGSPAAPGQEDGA
Chain of Tyrosine-protein kinase ABL2 (Homo sapiens) (P42684 whole entry): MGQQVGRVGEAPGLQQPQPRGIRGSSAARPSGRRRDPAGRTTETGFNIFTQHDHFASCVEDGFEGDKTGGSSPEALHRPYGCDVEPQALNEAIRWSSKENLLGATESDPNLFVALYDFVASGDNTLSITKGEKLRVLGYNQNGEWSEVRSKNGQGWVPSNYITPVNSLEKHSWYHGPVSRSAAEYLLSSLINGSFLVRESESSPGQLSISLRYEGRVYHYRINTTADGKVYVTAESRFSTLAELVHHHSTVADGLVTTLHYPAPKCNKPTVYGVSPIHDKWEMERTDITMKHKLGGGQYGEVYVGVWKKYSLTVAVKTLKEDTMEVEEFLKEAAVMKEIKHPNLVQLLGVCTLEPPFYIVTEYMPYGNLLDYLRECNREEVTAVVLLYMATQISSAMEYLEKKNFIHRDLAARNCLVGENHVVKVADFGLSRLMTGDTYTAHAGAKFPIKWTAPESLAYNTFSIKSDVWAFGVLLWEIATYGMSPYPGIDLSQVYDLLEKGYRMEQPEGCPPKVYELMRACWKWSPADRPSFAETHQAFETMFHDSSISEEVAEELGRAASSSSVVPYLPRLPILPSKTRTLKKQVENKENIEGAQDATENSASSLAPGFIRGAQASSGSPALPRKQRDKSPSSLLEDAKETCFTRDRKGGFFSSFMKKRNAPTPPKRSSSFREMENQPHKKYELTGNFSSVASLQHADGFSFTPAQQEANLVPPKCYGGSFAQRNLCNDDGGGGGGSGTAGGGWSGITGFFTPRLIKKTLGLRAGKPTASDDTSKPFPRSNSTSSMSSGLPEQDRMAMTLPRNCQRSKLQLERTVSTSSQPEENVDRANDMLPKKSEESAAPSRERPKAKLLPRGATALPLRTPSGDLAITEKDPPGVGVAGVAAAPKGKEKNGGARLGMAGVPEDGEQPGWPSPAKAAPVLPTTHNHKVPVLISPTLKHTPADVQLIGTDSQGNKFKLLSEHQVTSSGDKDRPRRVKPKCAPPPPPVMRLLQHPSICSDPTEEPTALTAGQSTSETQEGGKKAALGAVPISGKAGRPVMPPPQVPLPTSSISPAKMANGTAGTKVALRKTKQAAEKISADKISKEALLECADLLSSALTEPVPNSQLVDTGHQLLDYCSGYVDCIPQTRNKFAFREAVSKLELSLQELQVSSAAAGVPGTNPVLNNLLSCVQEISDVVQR
Chain of Protein-tyrosine kinase 6 (Homo sapiens) (Q13882 whole entry, looked up): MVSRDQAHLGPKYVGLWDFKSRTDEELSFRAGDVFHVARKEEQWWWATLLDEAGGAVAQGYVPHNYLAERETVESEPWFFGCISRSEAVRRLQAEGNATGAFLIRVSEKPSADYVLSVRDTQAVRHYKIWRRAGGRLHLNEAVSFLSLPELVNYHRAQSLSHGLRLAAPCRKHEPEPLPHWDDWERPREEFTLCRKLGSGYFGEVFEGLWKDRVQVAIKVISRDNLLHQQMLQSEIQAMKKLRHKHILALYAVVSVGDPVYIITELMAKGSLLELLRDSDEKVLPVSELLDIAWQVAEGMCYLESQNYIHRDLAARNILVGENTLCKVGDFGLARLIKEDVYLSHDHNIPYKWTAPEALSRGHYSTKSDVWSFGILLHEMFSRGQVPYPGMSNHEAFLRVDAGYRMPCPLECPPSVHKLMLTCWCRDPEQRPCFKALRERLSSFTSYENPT

In the case of `CCS(=O)(=O)c1ccc(OC)c(Nc2ncc(-c3ccccc3Cl)o2)c1`, the inhibition (in general, the drop in the measured response relative to a control, in per cent) in [1] was determined as 11.7%; in test [2], 5.95%; in [3], 33.3%; in test [4], 2.99%; in test [5], 29.3%; in test [6], 0.79%. The inhibition in [7] is 5.19%; in [8] it was 4.89%; in test [9] it was 24.5%; in test [10], -0.86%; in [11] it was 1.78%; in test [12], 2.51%. Also, the inhibition was 15.7% in test [13]; -1.76% in test [14]; 3.11% in [15]; -0.35% in [16]; 5.66% in test [17]; 2.72% in test [18]. Also, the inhibition in [19] is 2.31%; in test [20], 1.15%.
Consider `COc1cccc(-n2cnc3c(N/N=C/c4ccncc4)ncnc32)c1`, for which the inhibition is 28.5% in test [1]; 44.6% in test [2]; 85.3% in [3]; 29% in [4]; 72.2% in test [5]; -1.9% in test [6]. Moreover, the inhibition in test [7] is -4.64%; in [8], 12.7%; in test [9], 59.5%; in test [10], 3.99%; in test [11], -2.08%; in test [12], -0.3%. Also, the inhibition in [13] was 15.8%; in [14], -0.75%; in test [15], 16.1%; in [16], 0.43%; in test [17], 15.2%; in test [18], -2.61%. The inhibition in [19] was -2.79%; in [20], 1.91%.
In the case of `COc1cc(C)c(N(C)C(=O)CN(C)C)cc1Nc1nc(Nc2cccc(F)c2C(N)=O)c2cc[nH]c2n1`, the inhibition in test [1] is -0.05%; in test [2], 2.02%; in test [3], 1.33%; in [4], 0.32%; in test [5], 0.22%; in [6], 22.4%. The inhibition in test [7] was 69.9%; in [8] it was -2.32%; in [9], -3.83%; in [10], -0.45%; in [11], 3.71%; in test [12], -3.28%. Besides, the inhibition is -1.84% in test [13]; -1.82% in test [14]; 2.46% in test [15]; 0.54% in test [16]; 1.53% in test [17]; -1.73% in test [18]. The inhibition in test [19] is -2.02%; in test [20], 1.1%.
For the compound `Cc1ccc(C(=O)NC(C)C)cc1-c1ccc(C(=O)NCC2CC2)cc1`, the inhibition in test [1] was 0.58%; in test [2] it was -2.81%; in test [3] it was -0.96%; in test [4], 0.14%; in [5], 1.26%; in test [6], -4.4%. Also, the inhibition in [7] is -3.45%; in [8], -2.09%; in test [9] it was -0.41%; in [10] it was 2.35%; in test [11], 4.77%; in [12], -1.25%. The inhibition in test [13] is -1.6%; in [14], -4.33%; in [15], -4.09%; in [16], -3.3%; in [17], -4.09%; in test [18], -0.46%. In addition, the inhibition in [19] is -1.32%; in test [20], -7.18%.
Consider `CN(C)CCCNc1nccc(-c2c(-c3ccc(F)cc3)nn3cc(C(F)(F)F)ccc23)n1`, for which the inhibition is 2.66% in [1]; 3.93% in [2]; 6.04% in test [3]; 2.04% in [4]; 11.2% in [5]; -2.64% in test [6]. Further, the inhibition in [7] is -0.07%; in test [8], 2.2%; in test [9] it was 6.34%; in test [10] it was -2.11%; in test [11], 3.68%; in [12], -1.5%. Also, the inhibition in [13] was -0.77%; in test [14], -2.3%; in test [15], 3.77%; in test [16] it was 2.2%; in [17], 4.39%; in test [18], -3.09%. Also, the inhibition in [19] is -2.3%; in test [20], 2.44%.
For the compound `CS(=O)(=O)CCNCc1cc(-c2cc3c(Nc4ccc(OCc5cccc(F)c5)c(Cl)c4)ncnc3s2)cs1`, the inhibition in test [1] stood at 4.55%; in test [2] it was 2.36%; in test [3], 4.31%; in test [4] it was 3.45%; in test [5], 6.21%; in test [6], 2.96%. Also, the inhibition in test [7] was 4.5%; in [8] it was 2.95%; in [9], 6.38%; in [10], -7.56%; in test [11], -6.81%; in [12], 2.61%. The inhibition in test [13] was 5.05%; in test [14], 3.9%; in test [15], 7.31%; in [16], 1.27%; in [17] it was 5.98%; in test [18], -1.08%. Moreover, the inhibition was found to be 0.76% in [19] and 1.58% in [20].
